High-throughput results (PubChem BioAssay)
Sfp PPTase inh – Sfp phosphopantetheinyl transferase inhibition | Q9F4F7 | Biochemical Sfp PPTase activity, qHTS | Potency, µM, for the others: largest response in the series, negative = inhibition, hits mostly inhibitors | 310,000 tested, 3.5% active | AID 1490;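 also: the enzyme is Sfp with the accession as filed and its product quenches rhodamine fluorescence; 0% = enzyme reaction without inhibitor and -100% = no enzyme wells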
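Buffer: 50 mM Hepes-Na pH 7.6, 10 mM MgCl2, 0.01% Nonidet P-40, 0.01% BSA. Enzyme 15 nM, pre-exposed to compound 15 min; substrates then added and fluorescence change tracked over 30 min.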
VDR inhibitor – blocks the human vitamin D receptor; 400,000 tested, 0.93% active; Potency, µM, for inactives: max response, negative = inhibition, usual class: inhibitors; VDR-SRC2-3 peptide fluorescence polarization, 2 h; AID 504847; P11473
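Signal is fluorescence polarization, reporting how far test compounds block the interaction of VDR with the SRC2-3 coregulator peptide after a 2 h room-temperature incubation.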
PLK1 PBD block – PLK1 (human) polo-box domain binding inhibition; P53350; Plk1 PBD binding of FITC phosphopeptide, fluorescence polarization; Potency, µM, without a hit: max response, negative = inhibition, actives largely listed as inhibitors; 360,000 tested, 2.8% active; also: series mostly up to about 57 µM; nearly all actives have a fitted effect of over 65% in size
mIDH1 inhibitor – human IDH1 R132H inhibition; 390,000 tested, 0.093% active; IDH1-R132H enzyme, NADPH consumption, diaphorase/resazurin fluorescence; Potency, µM (top dose mostly 76.6 µM), without a hit: top-dose activity change, negative = inhibition, actives largely listed as inhibitors; also: nearly all actives have a fitted effect of over 65% in size
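IDH1-R132H (0.5 ug/mL dispensed) in pH 7.5 Tris buffer was preincubated 30 min with compound, then given a substrate mix of 0.016 mM NADPH and 2 mM alpha-KG for 80 min at room temperature; remaining NADPH was read by diaphorase/resazurin fluorescence.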
TrxR1 substrate – is turned over as a substrate by rat TrxR1 | purified TrxR1 substrate turnover, NADPH consumption readout | 390,000 tested, 0.01% active | O89049 | Potency, µM (highest dose often 114 µM), inactives show top-dose activity change, negative = substrate turnover | AID 588456; also: nearly all actives have a fitted effect of over 50% in size
Target sequence (O89049 whole entry, looked up): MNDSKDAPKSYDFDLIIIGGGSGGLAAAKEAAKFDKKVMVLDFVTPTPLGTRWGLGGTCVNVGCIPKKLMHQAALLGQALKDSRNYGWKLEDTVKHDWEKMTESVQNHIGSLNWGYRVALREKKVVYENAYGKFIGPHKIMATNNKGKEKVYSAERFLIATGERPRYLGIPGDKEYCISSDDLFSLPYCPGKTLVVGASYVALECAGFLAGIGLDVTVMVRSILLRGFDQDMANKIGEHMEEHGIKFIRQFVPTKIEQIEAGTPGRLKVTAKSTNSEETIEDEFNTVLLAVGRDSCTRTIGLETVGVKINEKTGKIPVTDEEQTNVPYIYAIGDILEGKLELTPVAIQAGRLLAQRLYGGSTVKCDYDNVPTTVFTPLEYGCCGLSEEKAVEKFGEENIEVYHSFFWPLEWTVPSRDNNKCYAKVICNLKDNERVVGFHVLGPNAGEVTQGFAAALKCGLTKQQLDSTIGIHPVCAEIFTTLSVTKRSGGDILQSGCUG
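Rat TrxR1, dispensed at 90 nM, was prereduced with 400 uM NADPH (final) for 5 min at ~22 deg C, then incubated with compound 15 min before 400 uM selenite. A first-read NADPH fluorescence drop versus no-compound background flagged substrates.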
TrxR1 inh – inhibitors of rat thioredoxin reductase 1. O89049. recombinant rTrxR1, NADPH fluorescence consumption, selenite substrate. Potency, µM (titrated, usually from 114 µM), inactives show top-dose activity change, negative = inhibition, most hits filed as inhibitors. 390,000 tested, 1% active; also: nearly all actives have a fitted effect of over 65% in size
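Rat TrxR1 (90 nM in the dispensed reagent) was pre-reduced with 400 uM NADPH for 5 min at room temperature, then incubated with compound for 15 min. After 400 uM selenite was added, NADPH fluorescence (Ex 340/Em 450 nm) was followed for 8 min.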
An asterisk follows results filed as active; u = inconclusive; x = no result given; [ ] = remark or other dose. A selection: hits, their analogues and other compounds. The true share with any hit is near 5.2%. Calls follow the shape of the dose curve; as a rule, active = well fitted curve in the direction sought with a large enough effect; inconclusive = small, poorly fitted or top-dose-only effect, or another doubt; inactive = no such curve, though single readings can be large; an effect the other way counts as inactive or inconclusive. Unless noted, % is scaled to controls: 0 for no effect and ±100 for the full control effect; potency is read from the fitted curve at half-maximal effect.

SMILES	Sfp PPTase inh	VDR inhibitor	PLK1 PBD block	mIDH1 inhibitor	TrxR1 substrate	TrxR1 inh
NC(=S)NNc1cc(Cl)cc(Cl)c1	14µM*	u	-30%	4%	-5%	-36%
O=c1c2c3c(sc2nc2n1CCCCC2)CCCCC3	-11%	x	x	x	x	x
COc1ccccc1N1CCN(c2nc3ccc(C)cc3nc2-n2nc(C)cc2C)CC1	x	-5%	x	-4%	-9%	3%
CCC(=O)Nc1nnc(SCC(=O)c2ccc3c(c2)Cc2ccccc2-3)s1	56µM*	-5%	-3%	5%	10%	-1%
Nc1ccccc1NC1=CC(=O)CC(c2ccco2)C1 (configuration not stated)	8.9µM*	4%	-3%	8%	-13%	-12%
CCOC(=O)c1ccc(S(=O)(=O)Nc2cc(C(C)(C)C)no2)cc1	79µM*	-17%	-9%	10%	-12%	-22%
COc1ccc2c(c1)CC/C(=C\c1ccc(OC)c(Cn3cccn3)c1)C2=O	45µM*	-6%	-7%	11%	-9%	-3%
CC1CCc2nn(CC(=O)NCc3ccc(F)cc3)cc2C1 (configuration not stated)	22%	-14%	u	-7%	7%[57.1 µM]	10%[57.1 µM]
CCOc1ccc(-c2nnc(-c3cccs3)o2)cc1OCC	-6%	-30%	19µM*	4%	95%	58%
Cc1ccc(/C=[N+](\[O-])c2ccc(N(C)C)cc2)c2nsnc12	-65%	u	u	21%	-14%	22µM*
O=C(O)C1CSC(CCc2ccccc2)N1 (configuration not stated)	79µM*	12%	-3%	1%	7%	84%
COC(=O)c1sc2ccccc2c1C(=O)OC	6%	-13%	-6%	11%	9%	19%
CCCCOC(=O)c1ccc(NC(=S)NC(=O)c2c(Cl)cnn2CC)cc1	45µM*	2%	0%	0%	-5%	-11%
CCC(=O)c1ccc(OCC(=O)O)cc1	3%	4%	0%	5%	2%	0%
CN1/C(=C/C=C/c2n(C)c3cc([N+](=O)[O-])c([N+](=O)[O-])cc3[n+]2C)C(C)(C)c2ccccc21	x	x	4%	21%	x	x
Cc1ccc(N(C(=O)CNC(=O)c2ccco2)C(C(=O)NC2CCCCC2)c2cccnc2)cc1C (configuration not stated)	5%	-4%	-5%	-15%	0%[57.1 µM]	8%[57.1 µM]
S=C(Nc1ccc2c(c1)OCO2)Nc1ccc2c(c1)OCO2	-17%	-21%	-30%	2%	-9%	-4%[57.1 µM]
CN(C)C(CNC(=O)c1cccc(S(=O)(=O)NCc2ccccc2)c1)c1ccccc1 (configuration not stated)	x	-6%	-3%	1%	4%[57.1 µM]	5%[57.1 µM]
Cc1cc2nc3c(=O)[nH]c(=S)[nH]c3nc2cc1NC(=O)C(F)(F)F	79µM*	5%	-25%	-7%	-19%	u
Cc1cc(Oc2ccc(C#N)cc2)nc(NCc2ccccc2)n1	9%	-22%	2.7µM*	10%	-2%	-2%
Cc1cc(F)ccc1NC(=O)c1csc2c1CCC(C)C2 (configuration not stated)	x	16%	x	3%	-7%	-13%
COc1ccc(C2CC(c3cccs3)=NN2C(=O)c2ccccc2)cc1OC (configuration not stated)	-1%	-10%	3%	0%	12%[57.1 µM]	13%[57.1 µM]
Cc1cc(=O)n(Cc2ccccc2)c2ccccc12	10%	-10%	21µM*	1%	11%	24%
C[C@@H]1C=CCC(=O)OC[C@H](C)C(=O)OC[C@H]2O[C@H]1C=C[C@H]2O	-12%	x	x	x	x	x
CCCN1C(=O)S/C(=C/c2ccc(N3CCOCC3)o2)C1=O	1.3µM*	89µM*	105%	-9%	-13%	28µM*
SMILES	Sfp PPTase inh	VDR inhibitor	PLK1 PBD block	mIDH1 inhibitor	TrxR1 substrate	TrxR1 inh
CCOc1cc(-c2nc(-c3ccc(Br)cc3)no2)cc(OCC)c1OCC	x	-16%	x	7%	-3%	1%
CC(=O)NC(CCS(C)(=O)=O)C(=O)Nc1cc(C)on1 (configuration not stated)	14%	-28%	-3%	12%	7%[57.1 µM]	11%[57.1 µM]
CCOC(=O)N1CCN(C(=O)COC(=O)c2ccc([N+](=O)[O-])cc2Cl)CC1	x	2%	-4%	-3%	-5%[57.1 µM]	10%[57.1 µM]
O=C(O)CCCCCN1C(=O)/C(=C\c2ccncc2)SC1=S	-8%	u	-11%	6%	-9%	-15%
CCCCC(=O)N(CCOC)c1nnc(-c2ccccc2C)s1	-6%	18%	-20%	10%	2%	27%
S=c1nc(C2CC2)[nH]c2ccccc12	-38%	u	24µM*	-1%	1%	-19%
O=C(COc1ccc2c(c1)CCC2)NCc1ccc(Cl)cc1	-10%	-27%	30µM*	0%	1%	23%
CSc1ccc(C2C(C#N)=C(N)Oc3c2ccc(=O)c2c(C)oc(C)c32)cc1 (configuration not stated)	56µM*	11%	-14%	-21%	-14%	-71%
CCOC(=O)Cc1nnc(NC(=O)CSc2ncc(-c3ccccc3)nn2)s1	16%	1%	-13%	4%	2%[57.1 µM]	15%[57.1 µM]
O=C1c2[nH]nc(-c3ccccc3O)c2C(c2ccc(F)cc2)N1CCO (configuration not stated)	x	-2%	x	-10%	1%	19%
O=C(O)/C(CC(=O)c1ccc(Cl)cc1)=N/Nc1ccc([N+](=O)[O-])cc1[N+](=O)[O-]	2%	-27%	24µM*	-12%	-10%	-10%
CN(CCC#N)C(=O)COC(=O)c1c2c(nc3ccccc13)/C(=C/c1ccco1)CC2	-75%	-29%	-15%	6%	-3%	5.6µM*
Cc1cc(C(=O)NNC2CC(=O)N(c3ccc4ccccc4c3)C2=O)c(C)o1 (configuration not stated)	6%	-9%	-11%	-1%	12%[57.1 µM]	13%[57.1 µM]
CCC(=O)Nc1ccccc1Oc1ccccc1	11%	-23%	24µM*	4%	8%[57.1 µM]	7%[57.1 µM]
CSc1ccc(C=NNc2ccc(S(=O)(=O)Nc3ccccc3C(=O)O)cc2[N+](=O)[O-])cc1	x	-27%	u	0%	-11%	7%[57.1 µM]
O=C(/C=C/c1ccco1)NCC(=O)N/N=C/c1ccc([N+](=O)[O-])cc1	u	u	11µM*	-4%	-10%	45µM*
COc1ccc2c(c1)-c1ccccc1S(=O)(=O)N2C(C)=O	5%	-2%	27µM*	5%	37%[57.1 µM]	u
Cn1c(=O)c(C(=O)COC(=O)c2cc(-c3ccco3)nc3ccccc23)c(N)n(Cc2ccccc2)c1=O	32µM*	x	x	x	x	x
COc1cccc2cc(C(=O)CS(=O)(=O)c3ccc(Cl)cc3)c(=O)oc12	-7%	-17%	17µM*	7%	0%	-20%
